Values without a mark were called inactive. Results filed as inconclusive are left out. Calls of active or inactive are those of the source. Unless noted, the call rests on the fitted dose curve; in most records, active means well fitted curve in the direction sought with a large enough effect in the repeat runs; inconclusive means weak or mixed curves; inactive means no such curve, though single readings can be large; an effect the other way counts as inactive or inconclusive.

A short description of assay [1]: qHTS assay to identify small molecule antagonists of the estrogen related receptor (ERR) signaling pathway from Tox21 library - cell viability counter screen (AID 1224834). Further: nearly all actives have a fitted effect of over 30% in size. Further: potency means the concentration at half of the fitted maximal effect. Summed up: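 Compounds in DMSO were pinned onto ERR cells that had been incubated for 6 h, and the plates were held at 37 C for 17.5 h. CellTiter-Fluor reagent was then added and fluorescence was measured after 30 min.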

Assay [2] addresses Luciferin 4-monooxygenase (Photinus pyralis) (UniProt P08659). Briefly: qHTS assay to identify small molecule inhibitors of firefly luciferase (AID 1224835). Further: nearly all actives have a fitted effect of over 25% in size. Further: potency means the concentration at half of the fitted maximal effect. Summed up:
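Inhibition of purified Photinus luciferase is measured by luminescence. Substrate levels (D-luciferin, ATP) sit at their KM values. Each compound is tested in a concentration series.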

Assay [3] can be described thus: qHTS assay to identify small molecule agonists of the constitutive androstane receptor (CAR) signaling pathway - cell viability counter screen (AID 1224836). Further: nearly all actives have a fitted effect of over 45% in size. Further: potency means the concentration at half of the fitted maximal effect. In outline: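 Counter screen multiplexed with the CAR reporter readout: HepG2 cells co-transfected with hCAR and the CYP2B6-2.2kb construct receive a 15-concentration compound series and 0.75 uM PK11195 (final), then CellTiter-Fluor fluorescence is read after 23 h.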
Background: Quantitative high-throughput screening tests each substance at several concentrations.

The target in assay [4] is Nuclear receptor subfamily 1 group I member 3 (Homo sapiens) (UniProt Q14994). Nature of the assay: qHTS assay to identify small molecule antagonists of the constitutive androstane receptor (CAR) signaling pathway (AID 1224838).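 Further: HepG2 cells stably expressing hCAR with CYP2B6 luciferase reporter stimulated by CITCO; nearly all actives have a fitted effect of over 40% in size.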 Further: potency means the concentration at half of the fitted maximal effect. In outline:
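Luminescence from a CYP2B6-2.2kb promoter reporter in hCAR-expressing HepG2 cells reflects CAR signaling. Cells received compounds at 15 concentrations and 50 nM CITCO (final), then incubated 24 h at 37 C/5% CO2.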

Assay [5] has the same target. Briefly: qHTS assay to identify small molecule agonists of the constitutive androstane receptor (CAR) signaling pathway (AID 1224839). Further: nearly all actives have a fitted effect of over 15% in size. Further: potency means the concentration at half of the fitted maximal effect. Summed up:
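A 15-concentration quantitative screen uses HepG2 cells co-transfected stably with human CAR and CYP2B6-2.2kb reporter. Treatment lasts 24 h with 0.75 uM PK11195 final present; ONE-Glo luminescence is the signal.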

A short description of assay [6]: qHTS assay to identify small molecule antagonists of the estrogen related receptor signaling pathway with the pleiotropic PPARgamma coactivator (PGC) from Tox21 10K library - cell viability counter screen (AID 1224840; active means well fitted cell-killing curve with a large enough effect in the repeat runs, not every such curve was filed as active; further: nearly all actives have a fitted effect of over 40% in size; further: potency means the concentration at half of the fitted maximal effect). Summed up: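 Cell viability is measured by CellTiter-Fluor fluorescence in PGC/ERR cells that receive compounds after a 6-hour attachment period and are then incubated 17.5 hours at 37 C.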

Assay [7] in a line: qHTS assay to identify small molecule agonists of H2AX (AID 1224845; active means well fitted activation curve with a large enough effect in the signal ratio in the repeat runs, not every such curve was filed as active; the % refers to the signal ratio). Summed up:
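Phospho-H2AX Ser139 measured by HTRF (ex 320 nm; em 665 and 620 nm) after 24 hr antibody incubation. Compounds, 15 concentrations, 0.76% DMSO, were applied to CHO-K1 cells for 3hr at 37C before lysis.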

The nature of assay [8]: qHTS RealTime-Glo MT Cell Viability Assay in HepG2 cells - 24 hour (AID 1224867). Further: nearly all actives have a fitted effect of over 50% in size. Further: potency means the concentration at half of the fitted maximal effect. Summed up: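 Cell number in HepG2 cultures estimated from NanoLuc luminescence generated by metabolic reduction of a prosubstrate by living cells. The homogeneous, nonlytic format allowed repeated reads at 0, 8, 16, 24, 32 and 40 h of compound exposure.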
Assay [9] in a line: A CellTox Green Cytotoxicity Assay to monitor cytotoxicity in HEK293 cells - 0 hour (AID 1224869). Further: nearly all actives have a fitted effect of over 50% in size. Summed up: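 Dead-cell fluorescence measured kinetically: asymmetric cyanine dye, HEK293, 600 cells/well, 5 h settle, 23 nL cpd/DMSO, 37 C, reads 0–40 h every 8 h.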
Assay [10] can be described thus: qHTS RealTime-Glo MT Cell Viability Assay in HepG2 cells - 40 hour (AID 1224870). Further: nearly all actives have a fitted effect of over 50% in size. Further: potency means the concentration at half of the fitted maximal effect. Summed up:
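Real-time viability: cells seeded at 600 per well together with NanoLuc and cell-permeant prosubstrate, compounds added after 5 h incubation. Luminescence tracked at 0, 8, 16, 24, 32 and 40 h of exposure.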

Assay [11] concerns the target Thyrotropin receptor (Homo sapiens) (UniProt P16473). Nature of the assay: qHTS assay to identify small molecule agonists of the thyroid stimulating hormone receptor (TSHR) signaling pathway (AID 1224843; calls by dose curve; further: nearly all actives have a fitted effect of over 45% in size). In outline: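 A cell-based cAMP HTRF format was run in TSHR-transfected HEK293 cells, 800 per well. Treatment: 30 min, room temperature. Detection: 1 h with labelled cAMP and anti-cAMP cryptate. Concentration-response over 15 points, three replicates.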

Assay [12] in a line: qHTS assay to identify small molecule agonists of the hypoxia (HIF-1) signaling pathway - cell viability counter screen (AID 1224844; calls by dose curve; further: nearly all actives have a fitted effect of over 50% in size; further: potency means the concentration at half of the fitted maximal effect). Summed up: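 Viability counter screen: HRE-bla ME-180 cells plated 5 hrs before compound addition, treated 17 hrs at 37C and 5% CO2, then CellTiter-Glo added after the FRET reporter read; luminescence after 30 min.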
Assay [13] is described as follows: qHTS assay to identify small molecule agonists of H2AX - cell viability counter screen (AID 1224847; calls by dose curve; further: nearly all actives have a fitted effect of over 30% in size; further: potency means the concentration at half of the fitted maximal effect). In outline:
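We seed wild-type CHO-K1 cells overnight, treat them for 3 hr at 37C with compounds in 15-concentration series, and quantify remaining viability by CellTiter-Glo luminescence.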

Assay [14] can be described thus: qHTS RealTime-Glo MT Cell Viability Assay in HEK293 cells - 32 hour (AID 1224868). Further: nearly all actives have a fitted effect of over 50% in size. Further: potency means the concentration at half of the fitted maximal effect. Summed up: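 Homogeneous bioluminescent viability format in HEK293 cells (600 cells/well). Following 5 h at 37 C/5% CO2, 23 nL compound was pintooled; the signal was measured repeatedly during 40 h incubation.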
The nature of assay [15]: qHTS assay to identify small molecule antagonists of the constitutive androstane receptor (CAR) signaling pathway - cell viability counter screen (AID 1224837). Further: nearly all actives have a fitted effect of over 45% in size. Summed up: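 Cells are seeded, rested 4 hr at 37 C/5% CO2, dosed with compound (15-point series) and 50 nM CITCO, incubated a further 23 hr, and then CellTiter-Fluor reagent is added before fluorescence is read. The line is HepG2 with stable hCAR and CYP2B6-2.2kb.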

Assay [16] in a line: qHTS assay to identify small molecule agonists of the estrogen related receptor signaling pathway with the pleiotropic PPARgamma coactivator (PGC) from Tox21 10K library (AID 1224842). Further: nearly all actives have a fitted effect of over 15% in size. Summed up:
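Luminescence from One-Glo (30 min, room temperature) measured after PGC/ERR cells had 18 h at 37 C with pinned compound (23 nL in DMSO). Cells had been seeded at 2,000 per well and pre-incubated 6 h.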

Assay [17] in a line: qHTS assay to identify small molecule agonists of the hypoxia (HIF-1) signaling pathway (AID 1224846; active means well fitted activation curve with a large enough effect in the signal ratio in the repeat runs, not every such curve was filed as active; the % refers to the signal ratio). Summed up: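 Agonist mode reporter screen. ME-180 cells stably expressing bla under HRE control received test compounds in DMSO for 17 hrs (37C, 5% CO2), and beta-lactamase activity was then detected with the CCF4-AM FRET substrate.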
Assay [18] is described as follows: qHTS assay to identify small molecule antagonists of the estrogen related receptor (ERR) signaling pathway from Tox21 library (AID 1224848). Further: nearly all actives have a fitted effect of over 50% in size. In outline:
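ERR cell line, 2,000 cells/well. 6 h settle, then compound (DMSO) added; 18 h at 37 C; ONE-Glo luminescence after 30 min RT.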

The nature of assay [19]: qHTS assay to identify small molecule agonists of the estrogen related receptor (ERR) signaling pathway from Tox21 library (AID 1224849; calls by dose curve; further: nearly all actives have a fitted effect of over 15% in size). The conditions noted are these: ERR reporter cell line, ONE-Glo luciferase, 18 h; at 92.4 µM (top of the series) unless noted. Summed up:
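Quantitative HTS in agonist format: NTP ERR cell line, compounds transferred in DMSO after 6 h plating, 18 h incubation at 37 C, ONE-Glo luminescence endpoint.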

Assay [20] in a line: qHTS assay to identify small molecule antagonists of the estrogen related receptor signaling pathway with the pleiotropic PPARgamma coactivator (PGC) from Tox21 10K library (AID 1224841; call rule not given here). In outline: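 Cells stably carrying the PGC/ERR reporter, seeded at 2,000 per well, received pin-transferred compounds 6 h post-plating. Exposure lasted 18 h at 37 C. Signal: One-Glo luminescence.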
On the % scale 0 is the no-effect control and ±100 the full control effect.

Chain of Thyrotropin receptor (Homo sapiens) (P16473 whole entry, looked up): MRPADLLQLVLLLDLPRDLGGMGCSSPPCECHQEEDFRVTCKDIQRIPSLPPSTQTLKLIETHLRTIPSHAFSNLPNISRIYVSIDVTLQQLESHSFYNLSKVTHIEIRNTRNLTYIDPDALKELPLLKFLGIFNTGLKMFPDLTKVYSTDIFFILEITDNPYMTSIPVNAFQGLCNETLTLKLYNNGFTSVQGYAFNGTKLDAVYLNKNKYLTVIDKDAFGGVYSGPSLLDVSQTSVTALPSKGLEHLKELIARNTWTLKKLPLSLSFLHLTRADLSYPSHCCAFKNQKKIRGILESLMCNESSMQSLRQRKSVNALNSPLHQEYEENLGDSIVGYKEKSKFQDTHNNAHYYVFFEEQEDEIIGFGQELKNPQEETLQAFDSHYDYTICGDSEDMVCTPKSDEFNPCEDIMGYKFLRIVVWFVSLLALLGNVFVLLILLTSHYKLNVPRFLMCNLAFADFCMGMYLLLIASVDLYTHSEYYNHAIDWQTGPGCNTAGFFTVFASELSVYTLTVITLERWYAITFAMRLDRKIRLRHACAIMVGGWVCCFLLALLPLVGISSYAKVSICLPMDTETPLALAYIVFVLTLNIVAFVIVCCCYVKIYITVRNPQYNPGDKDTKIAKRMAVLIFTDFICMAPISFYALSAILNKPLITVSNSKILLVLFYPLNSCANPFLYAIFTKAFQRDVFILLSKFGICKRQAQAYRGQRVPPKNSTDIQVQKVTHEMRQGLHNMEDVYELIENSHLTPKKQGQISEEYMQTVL
Chain of Luciferin 4-monooxygenase (Photinus pyralis) (P08659 whole entry, looked up): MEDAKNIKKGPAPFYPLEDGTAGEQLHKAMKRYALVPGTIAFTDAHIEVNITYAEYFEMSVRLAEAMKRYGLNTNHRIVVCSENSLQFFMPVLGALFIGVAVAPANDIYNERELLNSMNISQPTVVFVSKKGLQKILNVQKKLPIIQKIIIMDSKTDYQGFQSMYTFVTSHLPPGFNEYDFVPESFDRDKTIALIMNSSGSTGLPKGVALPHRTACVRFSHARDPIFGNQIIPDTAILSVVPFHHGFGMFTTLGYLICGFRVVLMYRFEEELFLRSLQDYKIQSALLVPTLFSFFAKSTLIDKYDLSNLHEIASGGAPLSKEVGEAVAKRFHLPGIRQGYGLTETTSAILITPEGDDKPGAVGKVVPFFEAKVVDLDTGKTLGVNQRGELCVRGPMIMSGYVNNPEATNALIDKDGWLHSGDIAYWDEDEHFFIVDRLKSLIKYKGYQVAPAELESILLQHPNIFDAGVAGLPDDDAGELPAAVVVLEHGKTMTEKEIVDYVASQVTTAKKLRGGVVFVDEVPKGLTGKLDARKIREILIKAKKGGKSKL
Chain of Nuclear receptor subfamily 1 group I member 3 (Homo sapiens) (Q14994 whole entry, looked up): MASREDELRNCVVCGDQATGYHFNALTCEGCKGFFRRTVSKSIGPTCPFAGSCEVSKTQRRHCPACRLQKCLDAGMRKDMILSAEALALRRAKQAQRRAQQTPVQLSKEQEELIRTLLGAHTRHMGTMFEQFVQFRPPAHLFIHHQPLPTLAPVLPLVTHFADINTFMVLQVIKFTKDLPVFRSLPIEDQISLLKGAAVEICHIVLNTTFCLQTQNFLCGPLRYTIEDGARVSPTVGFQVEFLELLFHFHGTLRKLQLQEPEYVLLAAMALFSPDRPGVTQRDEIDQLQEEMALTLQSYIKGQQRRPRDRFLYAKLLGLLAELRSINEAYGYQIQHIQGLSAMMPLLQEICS

In the case of `Fc1ccc(Oc2ccnc3cc(Cl)cc(Cl)c23)cc1`, the Potency entry in assay [1], in [3], in assay [4], in assay [6], in assay [7] and in assay [8] was “inactive” in each case. The Potency result in assay [9] and in assay [10] was “inactive” throughout. For the same compound, the Potency in assay [2] was 35.6 µM (active); in [5], 27.3 µM (active).

Regarding `CCCCCCCCCC[N+](C)(C)CCCCCCCCCC`, the Potency in assay [1] was 43.3 µM (active); in [3], 43.3 µM (active); in assay [4], 27.3 µM (active); in assay [6], 27.3 µM (active); in assay [12] it was 27.5 µM (active); in assay [13], 40.1 µM (active). In addition, the Potency was 7.76 µM (active) in [8], 1.1 µM (active) in [14] and 7.76 µM (active) in assay [10]. Moreover, the Potency entry in assay [2], in assay [5] and in assay [11] was “inactive” in each case.

`[CH3][Hg][Cl]`: the Potency in assay [1] was 60.9 µM (active); in assay [2], 5.62 µM (active); in assay [3], 24.3 µM (active); in assay [6] it was 38.5 µM (active); in [12], 10.9 µM (active); in [13], 50.4 µM (active). Moreover, the Potency in assay [8] was 10.9 µM (active); in assay [14], 4.35 µM (active); in assay [10], 10.9 µM (active). The Potency entry in assay [5], in assay [11] and in assay [9] was “inactive” throughout.

Turning to `Oc1ccc(C2(c3ccc(O)cc3)CCCCC2)cc1`, the Potency in assay [1] was 57.9 µM (active); in assay [13] it was 95.4 µM (active); in assay [14], 52.1 µM (active). The Potency entry in [2], in assay [7], in [8], in assay [9] and in assay [10] was “inactive” each time.

As for `C[C@]12CC[C@H]3[C@@H](CCC4=CC(=O)CC[C@@]43C)[C@@H]1CC[C@@H]2O`, the Potency entry in assay [1], in assay [3], in [15], in assay [4], in assay [5] and in assay [6] was “inactive” in each case. In addition, the Potency entry in [12], in assay [13], in [8], in assay [9] and in assay [10] was “inactive” throughout. The Potency in assay [14] is 48.6 µM (active).

Take `CC(C)(COCC1CO1)COCC1CO1` (stereo not given): the Potency result in assay [1], in assay [3], in assay [15], in assay [4], in assay [5] and in [6] was “inactive” each time. Also, the Potency result in assay [16], in assay [11], in assay [18], in assay [8], in [14] and in assay [9] was “inactive” each time. Besides, the Potency entry in assay [10] was “inactive”. Further, the result in assay [17] was inactive. For the same compound, in assay [19], the activity change, positive = activation is -8.81%.

With `Cc1ccc(C(=O)Cl)cc1`, the Potency result in assay [1], in assay [3], in assay [15], in assay [4], in assay [5] and in assay [6] was “inactive” in each case. Further, the Potency result in [20], in assay [16], in assay [11], in assay [13], in assay [18] and in [8] was “inactive” each time. Moreover, the Potency result in assay [14] and in [9] was “inactive” in each case. Also, the compound was classed as inactive in assay [17].

In the case of `Nc1ccccc1C(=O)Oc1ccc2ccccc2c1`, the Potency result in assay [1], in assay [3], in assay [15], in assay [4], in [6] and in [11] was “inactive” throughout. Further, the Potency entry in [8], in [14], in assay [9] and in [10] was “inactive” throughout. Moreover, the Potency in [5] is 54.5 µM (active); in [13], 80 µM (active).

For `ClCc1ccc(Cl)cc1Cl`, the Potency entry in assay [1], in assay [3], in [15], in assay [4], in assay [5] and in assay [6] was “inactive” each time. The Potency result in assay [11], in assay [12], in assay [7], in assay [13], in [8] and in assay [9] was “inactive” throughout. Further, the Potency result in [10] is “inactive”. Also, the outcome in assay [17] was inactive.

For the origin of these results see PubChem BioAssay (Tox21).
